This assay addresses Focal adhesion kinase 1 (Homo sapiens) (UniProt Q05397). The assay can be described thus: small-molecule microarray binders of FAK, primary screen, biochemical, 635/667 nm fluorescence, BSA, DTT (AID 1130).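 Further: composite of spot emission at 667 nm and signal to noise over triplicate slides.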 The following applies: PTK2 binding, 635 nm fluorescence, higher = more signal.
Chain of Focal adhesion kinase 1 (Homo sapiens) (Q05397 whole entry, looked up): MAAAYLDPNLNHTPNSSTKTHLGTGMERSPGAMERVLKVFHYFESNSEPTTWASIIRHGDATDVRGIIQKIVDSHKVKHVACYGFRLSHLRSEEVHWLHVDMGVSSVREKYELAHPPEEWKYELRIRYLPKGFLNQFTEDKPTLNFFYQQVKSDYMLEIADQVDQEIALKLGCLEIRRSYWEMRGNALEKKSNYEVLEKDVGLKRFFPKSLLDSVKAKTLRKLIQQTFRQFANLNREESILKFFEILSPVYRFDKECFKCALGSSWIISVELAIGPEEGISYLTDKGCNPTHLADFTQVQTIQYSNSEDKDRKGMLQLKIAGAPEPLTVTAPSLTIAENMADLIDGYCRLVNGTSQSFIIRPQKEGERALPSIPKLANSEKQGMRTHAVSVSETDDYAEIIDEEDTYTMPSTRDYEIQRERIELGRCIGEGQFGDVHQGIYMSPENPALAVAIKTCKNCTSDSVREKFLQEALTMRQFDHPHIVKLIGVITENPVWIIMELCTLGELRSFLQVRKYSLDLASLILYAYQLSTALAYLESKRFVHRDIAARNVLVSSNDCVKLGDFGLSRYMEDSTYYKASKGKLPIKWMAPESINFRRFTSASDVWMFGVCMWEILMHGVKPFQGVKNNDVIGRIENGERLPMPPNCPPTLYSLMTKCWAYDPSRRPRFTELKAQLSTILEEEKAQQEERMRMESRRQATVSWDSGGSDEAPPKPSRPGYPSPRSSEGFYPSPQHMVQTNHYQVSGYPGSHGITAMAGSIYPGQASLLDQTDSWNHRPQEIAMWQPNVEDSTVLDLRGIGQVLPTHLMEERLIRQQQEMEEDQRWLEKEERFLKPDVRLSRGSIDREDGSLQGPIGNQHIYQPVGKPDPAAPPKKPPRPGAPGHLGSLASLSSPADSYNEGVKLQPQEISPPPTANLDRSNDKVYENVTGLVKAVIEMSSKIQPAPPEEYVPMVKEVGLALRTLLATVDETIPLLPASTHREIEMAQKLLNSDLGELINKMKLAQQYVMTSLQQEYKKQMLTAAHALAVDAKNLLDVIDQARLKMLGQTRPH
`COCCn1c(C(=O)N2CCCC2)cc2c1C[C@H]1CN(C(=O)c3ccccc3)[C@@](Cc3ccc(OC)cc3)(C(=O)OC)[C@@H]21` returned a composite z-score of 1.89.

`Cc1cc(C)c(C(O)C2C=CC3C(=O)NC(=O)C3N2Nc2ccccn2)c(C)c1` (configuration not stated) returned a composite z-score of 0.471.

Take `CC(c1ccccc1)C(O)C1C=CC2C(=O)N(Cc3ccccc3)C(=O)C2N1n1cnnc1` (configuration not stated): the composite z-score is 0.146.

The molecule `O=C(NCC(O)CO)[C@@]1(Cc2ccccc2)N=C(c2ccc(OCCCO)cc2)O[C@H]1c1ccccc1` (some centres not stated) had a composite z-score of 0.0855.

`CC(c1ccccc1)C(O)C1C=CC2C(=O)N(c3ccccc3)C(=O)C2N1Nc1ccccc1F` (configuration not stated): the composite z-score was 0.583.

For `C=CC[C@@]1(C(=O)NCc2ccccc2)N=C(c2ccc(OCCCO)cc2)O[C@@H]1c1ccccc1CN=[N+]=[N-]`, the composite z-score is 1.06.

In the case of `C=CCN1C(=O)[C@]2(Cc3ccccc31)N=C(c1ccc(OCCCO)cc1)O[C@@H]2c1ccccc1`, the composite z-score was 0.436.

Turning to `CCCCC(=O)N(Cc1ccccc1F)[C@@H]1CC(C(=O)NCCO)=C[C@H](Oc2c(I)cc(CO)cc2OC)[C@H]1O`, the composite z-score was 1.38.

Regarding `Cc1c(NC(=O)/C(C#N)=C/C=C/c2ccccc2)c(=O)n(-c2ccccc2)n1C`, the composite z-score is -0.358.

Molecule `CC(C)(C)OC(=O)CC[C@]1(C(=O)NCC(O)CO)N=C(c2ccc(OCCCO)cc2)O[C@H]1c1ccccc1CN=[N+]=[N-]` (some centres not stated) yielded a composite z-score of -0.0371.

Regarding `CCCC[C@@H]1C[C@H]1[C@@H](NC(=O)c1ccco1)c1ccccc1`, the composite z-score was -0.107.

On to `NC(=O)NCC#Cc1ccc2c(c1)[C@]1(C(=O)N2)[C@H](c2ccccc2OCCO)N2[C@H](c3ccccc3)[C@H](c3ccccc3)OC(=O)[C@H]2[C@@H]1C(=O)N1CCCCCCC1`, for which the composite z-score came out at 2.2.

These data come from PubChem BioAssay.
